The values below come from PubChem BioAssay (EPA / NIEHS).

Several values for one entry are separate records, joined by “and”; a condition that tells them apart may be missing. Identical values can stand only once. More than one record can exist for a structure, and the calls need not agree. Activity calls are given as the source filed them. Rule for the calls: active = hit-call score of the fitted dose curve at least 0.9, where 1 is the maximum; inactive = score below 0.9.

Read-out in assay [1]: Monokine induced gamma interferon (MIG), CXCL9 (gene 4283)
The assay is described as follows: BSK_hDFCGF_MIG: BioMAP Diversity Plus: hDFCGF Assay for Monokine induced gamma interferon (MIG) Biomarker Activity (AID 2283063). Conditions: primary human foreskin fibroblasts; actives raise or lower the signal. A digest of the protocol:
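MIG signal, determined by ELISA, reflects 24 h chemical exposure of human skin primary fibroblasts. DMSO serves as negative control and baseline.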

Read-out in assay [2]: Matrix Metallopeptidase 1 (MMP1), MMP1 (gene 4312)
The experiment in a line: BSK_hDFCGF_MMP1: BioMAP Diversity Plus: hDFCGF Assay for Matrix Metallopeptidase 1 (MMP1) Biomarker Activity (AID 2283064). Conditions: primary human foreskin fibroblasts; actives raise or lower the signal. A digest of the protocol:
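Primary human foreskin fibroblasts in the hDFCGF system were dosed with test chemical, and MMP1 was measured by ELISA 24 h later. Values come from bidirectional curve fitting against the DMSO baseline.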

Read-out in assay [3]: Vascular cell adhesion molecule 1 (VCAM1), VCAM1 (gene 7412)
The experiment in a line: BSK_hDFCGF_VCAM1: BioMAP Diversity Plus: hDFCGF Assay for Vascular cell adhesion molecule 1 (VCAM1) Biomarker Activity (AID 2283065).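 For AC50: VCAM-1 protein level quantified by ELISA after 24 h chemical exposure.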 The following applies: primary human foreskin fibroblasts; actives raise or lower the signal. The gist of the method: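 Cells are dosed, cultured for 24 h, then VCAM-1 is quantified by ELISA; signal increases and decreases are both fitted relative to DMSO.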

Read-out in assay [4]: Plasminogen activator inhibitor-1 (PAI1), SERPINE1 (gene 5054)
The experiment in a line: BSK_hDFCGF_PAI1: BioMAP Diversity Plus: hDFCGF Assay for Plasminogen activator inhibitor-1 (PAI1) Biomarker Activity (AID 2283066). The following applies: primary human foreskin fibroblasts; actives raise or lower the signal. The gist of the method: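 Human foreskin fibroblasts in the hDFCGF system were dosed with compound for 24 h; PAI-1 was quantified by ELISA. Bidirectional curve fitting used DMSO as negative control and baseline.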

Read-out in assay [5]: Intercellular Adhesion Molecule 1 (ICAM1), ICAM1 (gene 3383)
The experiment in a line: BSK_KF3CT_ICAM1: BioMAP Diversity Plus: KF3CT Assay for Intercellular Adhesion Molecule 1 (ICAM1) Biomarker Activity (AID 2283067). The following applies: primary human keratinocytes with fibroblasts; actives raise or lower the signal. A digest of the protocol: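 Dose the keratinocyte/fibroblast co-culture, wait 24 h, measure ICAM-1 by ELISA, then fit increases or decreases against DMSO. Cytotoxicity is checked in parallel cultures by SRB total-protein staining.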

Read-out in assay [6]: Interferon-gamma inducible Protein 10 (IP10), CXCL10 (gene 3627)
The experiment in a line: BSK_KF3CT_IP10: BioMAP Diversity Plus: KF3CT Assay for Interferon-gamma inducible Protein 10 (IP10) Biomarker Activity (AID 2283068). Conditions: primary human keratinocytes with fibroblasts; actives raise or lower the signal. A digest of the protocol:
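In a primary skin co-culture of keratinocytes and fibroblasts, IP-10 is quantified by ELISA at 24 h after dosing. SRB staining of parallel wells monitors overt toxicity. Curves are fitted both directions against DMSO.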

A short description of assay [7]: BSK_KF3CT_SRB: Viability Assessment in the BioMAP Diversity Plus: KF3CT Assay (AID 2283069). Conditions: primary human keratinocytes with fibroblasts. A digest of the protocol: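 Human primary keratinocyte plus foreskin fibroblast co-culture exposed to chemicals for 24 h. Total protein measured by 0.1% sulforhodamine B staining after 10% TCA fixation, read at 560 nm; bidirectional fitting versus DMSO baseline.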

Read-out in assay [8]: Interleukin-1 alpha (IL1a), IL1A (gene 3552)
The experiment in a line: BSK_KF3CT_IL1a: BioMAP Diversity Plus: KF3CT Assay for Interleukin-1 alpha (IL1a) Biomarker Activity (AID 2283070). The following applies: primary human keratinocytes with fibroblasts; actives raise or lower the signal. The gist of the method: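 Human keratinocyte plus foreskin fibroblast primary co-culture, sampled 24 h after chemical dosing. IL-1a measured by ELISA; responses fitted bidirectionally against DMSO baseline (negative control), so gain or loss of signal both count.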

Read-out in assay [9]: TIMP metallopeptidase inhibitor 2 (TIMP2), TIMP2 (gene 7077)
The experiment in a line: BSK_KF3CT_TIMP2: BioMAP Diversity Plus: KF3CT Assay for TIMP metallopeptidase inhibitor 2 (TIMP2) Biomarker Activity (AID 2283071). The following applies: primary human keratinocytes with fibroblasts; actives raise or lower the signal. The gist of the method: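 Human primary keratinocyte/foreskin fibroblast co-culture dosed with chemical and sampled at 24 h. TIMP-2 levels quantified by ELISA; bidirectional fitting against DMSO negative control as baseline.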

Read-out in assay [10]: C-C motif chemokine 2 (Homo sapiens) (UniProt P13500)
The assay is described as follows: BSK_KF3CT_MCP1: BioMAP Diversity Plus: KF3CT Assay for Monocyte Chemoattractant Protein 1 (MCP1/CCL2) Biomarker Activity (AID 2283073). The following applies: primary human keratinocytes with fibroblasts; actives raise or lower the signal. A digest of the protocol:
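Keratinocytes and foreskin fibroblasts were co-cultured, dosed with chemical, and sampled 24 h later. MCP-1 was quantified by ELISA, and the endpoint was analyzed with bidirectional fitting using DMSO as negative control.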

Read-out in assay [11]: Matrix Metallopeptidase 9 (MMP9), MMP9 (gene 4318)
The assay is described as follows: BSK_KF3CT_MMP9: BioMAP Diversity Plus: KF3CT Assay for Matrix Metallopeptidase 9 (MMP9) Biomarker Activity (AID 2283074). The following applies: primary human keratinocytes with fibroblasts; actives raise or lower the signal. A digest of the protocol: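 Keratinocyte plus foreskin fibroblast human primary skin co-culture was dosed with chemical and MMP-9 was quantified by ELISA 24 h later. Bidirectional curve fitting used DMSO as negative control and activity baseline.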

Read-out in assay [12]: urokinase plasminogen activator (uPA), PLAU (gene 5328)
The assay is described as follows: BSK_KF3CT_uPA: BioMAP Diversity Plus: KF3CT Assay for urokinase plasminogen activator (uPA) Biomarker Activity (AID 2283075). Conditions: primary human keratinocytes with fibroblasts; actives raise or lower the signal. A digest of the protocol: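 Human keratinocyte plus foreskin fibroblast primary co-culture exposed to chemical for 24 h. uPA levels were quantified by ELISA, and activity was fitted bidirectionally against a DMSO negative-control baseline.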

Read-out in another assay: CD40, CD40 (gene 958)
The assay is described as follows: BSK_LPS_CD40: BioMAP Diversity Plus: LPS Assay for CD40 Biomarker Activity (AID 2283076). Conditions: primary human HUVEC with PBMC; actives raise or lower the signal. A digest of the protocol: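 CD40 signal, measured by ELISA, is fitted in both directions relative to DMSO vehicle. The system is an LPS-driven human vascular primary co-culture of endothelial cells and PBMC, sampled 24 h after compound addition.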

Read-out in assay [13]: E-selectin (Homo sapiens) (UniProt P16581)
The experiment in a line: BSK_LPS_Eselectin: BioMAP Diversity Plus: LPS Assay for Eselectin Biomarker Activity (AID 2283077). The following applies: primary human HUVEC with PBMC; actives raise or lower the signal. The gist of the method:
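Signal of E-selectin, detected by ELISA, served as the endpoint; cells were umbilical vein endothelium with PBMC, read 24 h after treatment. DMSO defined baseline, and both increases and decreases were fitted.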

Read-out in assay [14]: Interleukin-8 (IL8), CXCL8 (gene 3576)
The experiment in a line: BSK_LPS_IL8: BioMAP Diversity Plus: LPS Assay for Interleukin-8 (IL8) Biomarker Activity (AID 2283078). Conditions: primary human HUVEC with PBMC; actives raise or lower the signal. A digest of the protocol: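 Endothelial cells and PBMC from human donors are co-cultured, treated with chemicals and LPS, then assayed for IL-8 by ELISA after 24 h. Parallel SRB staining (0.1% SRB after 10% TCA fixation, 560 nm) flags cytotoxicity.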

Assay [15] can be described thus: BSK_LPS_SRB: Viability Assessment in the BioMAP Diversity Plus: LPS Assay (AID 2283079).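 Note: total protein by sulforhodamine B absorbance as a cytotoxicity measure; measured one day after compound addition.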 Conditions: primary human HUVEC with PBMC. A digest of the protocol: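 Overt cytotoxicity was gauged by sulforhodamine B total-protein staining in a primary human vascular endothelial and mononuclear cell co-culture 24 h post-dosing. Activity was fitted in both directions relative to DMSO.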

Read-out in assay [16]: Interleukin-1 alpha (IL1a), IL1A (gene 3552)
The assay is described as follows: BSK_LPS_IL1a: BioMAP Diversity Plus: LPS Assay for Interleukin-1 alpha (IL1a) Biomarker Activity (AID 2283080). The following applies: primary human HUVEC with PBMC; actives raise or lower the signal. A digest of the protocol:
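Measured: IL-1 alpha via ELISA at 24 h in LPS-activated human umbilical vein endothelium–PBMC co-culture. Baseline: DMSO, bidirectional fitting.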

Read-out in assay [17]: Monocyte Chemoattractant Protein-1 (MCP1), CCL2 (gene 6347)
The experiment in a line: BSK_LPS_MCP1: BioMAP Diversity Plus: LPS Assay for Monocyte Chemoattractant Protein-1 (MCP1) Biomarker Activity (AID 2283081). The following applies: primary human HUVEC with PBMC; actives raise or lower the signal. A digest of the protocol:
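LPS-stimulated HUVEC/PBMC co-culture; chemical, 24 h; MCP-1 by ELISA; bidirectional fit vs DMSO; cytotoxicity via SRB (0.1% stain, 10% TCA fix, 560 nm) in parallel wells.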

Assay [18] in a line: BSK_LPS_PGE2: BioMAP Diversity Plus: LPS Assay for Prostaglandin E2 (PGE2) Biomarker Activity (AID 2283082). The following applies: primary human HUVEC with PBMC; actives raise or lower the signal. The gist of the method:
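HUVEC plus PBMC co-culture stimulated with LPS; secreted PGE2 quantified by ELISA 24 h after chemical dosing. Activity fitted bidirectionally against DMSO as negative control and baseline; parallel SRB total-protein staining served as cytotoxicity check.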

Chain of E-selectin (Homo sapiens) (P16581 whole entry, looked up): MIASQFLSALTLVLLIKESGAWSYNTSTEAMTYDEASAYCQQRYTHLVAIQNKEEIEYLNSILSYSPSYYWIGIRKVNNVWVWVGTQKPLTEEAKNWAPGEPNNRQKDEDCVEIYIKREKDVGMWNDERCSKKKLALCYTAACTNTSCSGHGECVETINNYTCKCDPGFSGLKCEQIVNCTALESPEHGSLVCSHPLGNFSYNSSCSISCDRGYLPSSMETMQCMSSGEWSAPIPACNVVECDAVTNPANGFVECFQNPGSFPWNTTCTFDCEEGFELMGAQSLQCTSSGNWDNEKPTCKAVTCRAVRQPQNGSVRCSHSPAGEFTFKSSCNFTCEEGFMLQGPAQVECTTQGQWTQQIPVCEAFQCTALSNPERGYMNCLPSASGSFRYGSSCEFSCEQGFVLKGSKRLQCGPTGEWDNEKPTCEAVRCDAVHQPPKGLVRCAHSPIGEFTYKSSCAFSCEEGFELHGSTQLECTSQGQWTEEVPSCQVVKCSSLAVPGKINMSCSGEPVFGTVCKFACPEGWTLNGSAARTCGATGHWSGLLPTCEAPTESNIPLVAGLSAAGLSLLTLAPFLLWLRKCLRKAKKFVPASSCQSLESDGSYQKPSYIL

As a reminder, the AC50 is the concentration giving half of the maximal activity seen. As to `O=S(=O)(O)CCC(F)(F)C(F)(F)C(F)(F)C(F)(F)C(F)(F)C(F)(F)F`, the outcome in assay [1], in assay [2], in [3], in assay [4], in [5] and in assay [6] was inactive. Moreover, the outcome in assay [7], in assay [8], in assay [9], in [10], in [11] and in assay [12] was inactive. The outcome in the assay with CD40, CD40 (gene 958) was “inactive”; in [13] it was “inactive”; in [14], “inactive”; in assay [15], “inactive”; in [16] it was “inactive”; in assay [17], “inactive”. Besides, the result in assay [18] was inactive. The AC50 in [14] was 22.5 µM (active).

`OC(O)(C(F)C(O)(O)C(F)(F)F)C(F)(F)F`: the AC50 in [1] was 30 µM (active) and 36.3 µM (active); in assay [3] it was 1.12 µM (active) and 13 µM (active). For the same compound, the result in assay [2], in assay [4], in assay [5], in assay [6], in assay [7] and in assay [8] was inactive. Further, the outcome in [9] is “inactive”; in [10], “inactive”; in [11] it was “inactive”; in assay [12] it was “inactive”; with CD40, CD40 (gene 958) it was “inactive”; in [13], “inactive”. In addition, the result in [14], in assay [15], in assay [16], in assay [17] and in assay [18] was inactive.

With `c1ccc2cc3ccccc3cc2c1`, the outcome in assay [1], in assay [2], in assay [3], in assay [4], in assay [5] and in [6] was inactive. For the same compound, the result in assay [7], in assay [8], in assay [9], in [10], in assay [11] and in assay [12] was inactive. For the same compound, the outcome with CD40, CD40 (gene 958) was “inactive”; in [13] it was “inactive”; in assay [14] it was “inactive”; in [15] it was “inactive”; in assay [16] it was “inactive”; in [17], “inactive”. Also, the result in assay [18] was inactive.
